The values that follow come from PubChem BioAssay (Tox21).

Experiment [1] deals with Acetylcholinesterase (Homo sapiens) (UniProt P22303). Kind of experiment: Acetylcholinesterase (AChE) small molecule antagonists: enzyme-based qHTS assay (AID 1347397; calls by dose curve; note: nearly all actives have a fitted effect of over 55% in size; note: potency is the fitted concentration of half-maximal effect). The conditions noted are these: Potency: AChE enzyme activity inhibition; outcome: AChE enzyme activity inhibition. A digest of the protocol: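 Colorimetric DTNB readout of acetylthiocholine hydrolysis, 10 min at room temperature, after 30 min room-temperature exposure of 50 mU/mL recombinant human enzyme to compound; DMSO vehicle control.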
(In general: Quantitative high-throughput screening tests each substance at several concentrations.)

The target is the same in experiment [2]. Kind of experiment: Acetylcholinesterase (AChE) small molecule antagonists: fluorescence cell-based qHTS assay (AID 1347398; calls by dose curve; note: nearly all actives have a fitted effect of over 50% in size; note: potency is the fitted concentration of half-maximal effect). The conditions noted are these: Potency: AChE activity; outcome: AChE activity. A digest of the protocol:
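Cellular AChE activity read as thiocholine from acetylthiocholine hydrolysis, detected by Thiolite Green fluorescence at 490/520 nm after 40 min at room temperature. Compounds were pre-incubated 30 min at 37 C on adherent SH-SY5Y cells.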

Experiment [3] has the same target. The experiment can be described thus: Acetylcholinesterase (AChE) small molecule antagonists: enzyme-based qHTS assay with human liver microsomes (AID 1347399; calls by dose curve; note: nearly all actives have a fitted effect of over 60% in size; note: potency is the fitted concentration of half-maximal effect). To be noted: Potency: qHTS inhibition; outcome: qHTS inhibition. A digest of the protocol:
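Recombinant human AChE (50 mU/mL in the enzyme mix) and human liver microsomes (0.25 mg/mL final) were preincubated with compound and NADPH (0.25 mg/mL final) for 30 min at 37 C. Acetylthiocholine/DTNB was then added; thiocholine was read colorimetrically after 10 min at room temperature.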

For experiment [4], the target named is Cytochrome P450 2D6 (Homo sapiens) (UniProt P10635). Kind of experiment: Cytochrome P450 Family 2 Subfamily D Member 6 (CYP2D6) small molecule antagonists: luciferase reporter qHTS assay (AID 1671196). Note: nearly all actives have a fitted effect of over 50% in size. Note: potency is the fitted concentration of half-maximal effect. In a few lines:
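Test chemicals meet CYP2D6 plus proluciferin substrate (10 min, RT); NADPH regenerating solution then drives turnover for 1 h. Detection reagent halts the reaction; luminescence measured after 20 min.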

Experiment [5] deals with Cytochrome P450 2C19 (Homo sapiens) (UniProt P33261). The experiment can be described thus: Cytochrome P450 Family 2 Subfamily C Member 19 (CYP2C19) small molecule antagonists: luciferase reporter qHTS assay (AID 1671197). Note: nearly all actives have a fitted effect of over 65% in size. Note: potency is the fitted concentration of half-maximal effect. In a few lines: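 Compounds were tested on CYP2C19 activity via proluciferin conversion to luciferin. The 37C, 1 h reaction followed NADPH addition; detection reagent stopped it.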

The target of experiment [6] is Voltage-gated inwardly rectifying potassium channel KCNH2 (Homo sapiens) (UniProt Q12809). The experiment can be described thus: Human Ether-a-go-go-Related Gene (hERG) channel small molecule antagonists: fluorescence cell-based qHTS assay (AID 1671200).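 Note: hERG-expressing U2OS cells given a thallium stimulus after FluxOR II dye loading; series mostly up to about 77 µM; nearly all actives have a fitted effect of over 50% in size.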 A digest of the protocol:
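Quantitative HTS in hERG-U2OS cells: thallium entry through the channel reports activity, read as continuous 480/540 nm fluorescence over 2 min after stimulus addition.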

Experiment [7] has as its target Cytochrome P450 3A4 (Homo sapiens) (UniProt P08684). The experiment can be described thus: Cytochrome P450 Family 3 Subfamily A Member 4 (CYP3A4) small molecule antagonists: luciferase reporter qHTS assay (AID 1671201). Note: nearly all actives have a fitted effect of over 50% in size. Note: potency is the fitted concentration of half-maximal effect. In a few lines:
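Inhibition of CYP3A4 is measured as loss of light: the enzyme converts a proluciferin substrate to luciferin, detected luminescently. Reaction ran 1 h at room temperature with NADPH regeneration after a 10 min compound preincubation.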

Experiment [8] has as its target Cytochrome P450 1A2 (Homo sapiens) (UniProt P05177). The experiment can be described thus: Cytochrome P450 Family 1 Subfamily A Member 2 (CYP1A2) small molecule antagonists: luciferase reporter qHTS assay (AID 1671199). Note: nearly all actives have a fitted effect of over 50% in size. Note: potency is the fitted concentration of half-maximal effect. A digest of the protocol:
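Steps: enzyme-substrate mix dispensed; test compounds and furafylline control pinned in; 10 min room temperature; NADPH regeneration solution added, 1 h; reaction stopped with luciferin detection reagent; luminescence read after 20 min.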
Background: A reporter such as luciferase makes a cellular process visible.

The target of experiment [9] is Cytochrome P450 2C9 (Homo sapiens) (UniProt P11712). The experiment can be described thus: Cytochrome P450 Family 2 Subfamily C Member 9 (CYP2C9) small molecule antagonists: luciferase reporter qHTS assay (AID 1671198). Note: nearly all actives have a fitted effect of over 50% in size. Note: potency is the fitted concentration of half-maximal effect. A digest of the protocol: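 Enzyme-substrate mix preincubated with compound 10 min at room temperature; reaction started with NADPH regeneration solution, 1 h 37C. Luminescent luciferin product read after 20 min detection reagent.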

Each structure is given as a SMILES string. Values without a mark were called inactive. Results filed as inconclusive are left out. Calls of active or inactive are those of the source. Unless noted, calls come from the whole dose curve; as a rule, active = well fitted curve in the direction sought with a large enough effect in the repeat runs; inconclusive = weak or mixed curves; inactive = no such curve, though single readings can be large; an effect the other way counts as inactive or inconclusive.

Sequence of Cytochrome P450 1A2 (Homo sapiens) (P05177 whole entry, looked up): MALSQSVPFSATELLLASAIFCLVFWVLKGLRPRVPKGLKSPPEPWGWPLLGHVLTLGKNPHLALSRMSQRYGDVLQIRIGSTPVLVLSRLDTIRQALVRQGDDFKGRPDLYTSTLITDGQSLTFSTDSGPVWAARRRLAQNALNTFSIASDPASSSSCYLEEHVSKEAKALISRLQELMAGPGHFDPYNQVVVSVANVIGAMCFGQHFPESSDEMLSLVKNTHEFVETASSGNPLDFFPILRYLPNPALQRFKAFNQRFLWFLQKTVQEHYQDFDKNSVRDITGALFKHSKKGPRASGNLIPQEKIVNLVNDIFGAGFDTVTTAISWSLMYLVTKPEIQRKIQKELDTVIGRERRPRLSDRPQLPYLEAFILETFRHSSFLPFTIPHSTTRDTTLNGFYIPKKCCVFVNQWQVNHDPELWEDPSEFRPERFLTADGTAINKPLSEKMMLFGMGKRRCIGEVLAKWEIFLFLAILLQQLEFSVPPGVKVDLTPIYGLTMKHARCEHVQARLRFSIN
Sequence of Cytochrome P450 2C9 (Homo sapiens) (P11712 whole entry, looked up): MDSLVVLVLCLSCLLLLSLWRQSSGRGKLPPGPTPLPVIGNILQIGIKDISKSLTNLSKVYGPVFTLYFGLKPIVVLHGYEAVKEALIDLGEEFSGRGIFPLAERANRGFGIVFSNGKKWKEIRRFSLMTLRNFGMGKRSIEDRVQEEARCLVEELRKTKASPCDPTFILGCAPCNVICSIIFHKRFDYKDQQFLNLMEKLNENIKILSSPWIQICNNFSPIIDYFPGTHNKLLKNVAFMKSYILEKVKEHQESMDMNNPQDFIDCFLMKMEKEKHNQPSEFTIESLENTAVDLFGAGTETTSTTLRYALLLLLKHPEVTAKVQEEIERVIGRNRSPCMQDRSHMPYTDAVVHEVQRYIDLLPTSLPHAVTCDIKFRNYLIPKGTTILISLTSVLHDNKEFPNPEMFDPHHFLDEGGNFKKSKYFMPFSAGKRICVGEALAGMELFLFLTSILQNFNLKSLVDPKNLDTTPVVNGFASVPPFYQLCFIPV
Sequence of Cytochrome P450 2C19 (Homo sapiens) (P33261 whole entry, looked up): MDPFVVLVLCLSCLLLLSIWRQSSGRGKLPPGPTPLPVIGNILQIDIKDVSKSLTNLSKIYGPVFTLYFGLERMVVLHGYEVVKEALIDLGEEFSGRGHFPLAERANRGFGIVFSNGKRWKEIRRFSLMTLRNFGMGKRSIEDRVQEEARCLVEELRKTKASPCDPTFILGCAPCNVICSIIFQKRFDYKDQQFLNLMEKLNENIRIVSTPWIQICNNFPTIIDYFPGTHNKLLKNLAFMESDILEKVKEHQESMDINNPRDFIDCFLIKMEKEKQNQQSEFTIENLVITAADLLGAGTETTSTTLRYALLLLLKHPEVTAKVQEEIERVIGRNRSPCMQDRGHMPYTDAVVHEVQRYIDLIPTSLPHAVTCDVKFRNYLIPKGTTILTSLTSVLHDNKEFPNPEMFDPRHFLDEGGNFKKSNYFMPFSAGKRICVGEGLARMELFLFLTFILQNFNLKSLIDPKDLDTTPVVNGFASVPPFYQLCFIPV
Sequence of Cytochrome P450 3A4 (Homo sapiens) (P08684 whole entry, looked up): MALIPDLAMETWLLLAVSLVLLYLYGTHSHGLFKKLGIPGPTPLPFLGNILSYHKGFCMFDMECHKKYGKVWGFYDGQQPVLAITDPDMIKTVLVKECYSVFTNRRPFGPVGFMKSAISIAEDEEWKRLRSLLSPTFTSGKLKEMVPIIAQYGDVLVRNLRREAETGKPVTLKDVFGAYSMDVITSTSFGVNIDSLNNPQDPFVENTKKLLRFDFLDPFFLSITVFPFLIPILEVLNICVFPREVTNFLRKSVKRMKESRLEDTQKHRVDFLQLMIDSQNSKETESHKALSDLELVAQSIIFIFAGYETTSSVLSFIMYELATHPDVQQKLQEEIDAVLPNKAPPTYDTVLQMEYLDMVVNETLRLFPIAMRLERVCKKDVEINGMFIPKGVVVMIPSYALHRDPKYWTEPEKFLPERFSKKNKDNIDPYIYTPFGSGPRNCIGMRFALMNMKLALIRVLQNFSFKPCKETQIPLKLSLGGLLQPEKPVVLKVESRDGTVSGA
Sequence of Voltage-gated inwardly rectifying potassium channel KCNH2 (Homo sapiens) (Q12809 whole entry, looked up): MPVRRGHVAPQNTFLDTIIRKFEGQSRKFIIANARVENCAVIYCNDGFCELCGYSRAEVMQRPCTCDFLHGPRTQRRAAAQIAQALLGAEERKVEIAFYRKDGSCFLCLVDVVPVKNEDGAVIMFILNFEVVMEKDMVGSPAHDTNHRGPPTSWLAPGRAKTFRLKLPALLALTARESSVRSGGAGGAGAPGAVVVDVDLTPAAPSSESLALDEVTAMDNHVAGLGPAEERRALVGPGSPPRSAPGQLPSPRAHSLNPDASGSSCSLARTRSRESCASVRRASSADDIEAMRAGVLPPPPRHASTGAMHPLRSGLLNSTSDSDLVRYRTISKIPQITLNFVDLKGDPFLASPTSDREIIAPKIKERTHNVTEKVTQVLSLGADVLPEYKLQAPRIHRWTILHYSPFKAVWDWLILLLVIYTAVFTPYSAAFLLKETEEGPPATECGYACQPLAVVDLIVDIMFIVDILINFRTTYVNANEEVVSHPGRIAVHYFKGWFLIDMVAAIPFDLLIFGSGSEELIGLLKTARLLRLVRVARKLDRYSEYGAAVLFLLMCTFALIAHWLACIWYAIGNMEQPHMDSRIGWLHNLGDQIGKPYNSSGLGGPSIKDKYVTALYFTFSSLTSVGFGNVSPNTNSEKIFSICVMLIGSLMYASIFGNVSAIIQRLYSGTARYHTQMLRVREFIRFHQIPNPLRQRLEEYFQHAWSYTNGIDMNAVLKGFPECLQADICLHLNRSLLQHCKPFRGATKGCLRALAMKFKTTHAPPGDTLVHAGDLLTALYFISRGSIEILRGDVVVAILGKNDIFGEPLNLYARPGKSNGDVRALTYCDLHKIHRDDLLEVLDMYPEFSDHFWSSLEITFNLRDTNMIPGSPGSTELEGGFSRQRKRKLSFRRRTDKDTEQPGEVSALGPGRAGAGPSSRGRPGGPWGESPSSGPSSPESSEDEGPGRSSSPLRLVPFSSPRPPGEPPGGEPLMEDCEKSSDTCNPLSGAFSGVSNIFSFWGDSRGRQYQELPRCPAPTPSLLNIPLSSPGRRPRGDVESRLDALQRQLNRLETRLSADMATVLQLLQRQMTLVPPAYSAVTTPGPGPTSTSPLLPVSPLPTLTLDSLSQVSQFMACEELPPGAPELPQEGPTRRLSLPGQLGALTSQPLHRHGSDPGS
Sequence of Acetylcholinesterase (Homo sapiens) (P22303 whole entry, looked up): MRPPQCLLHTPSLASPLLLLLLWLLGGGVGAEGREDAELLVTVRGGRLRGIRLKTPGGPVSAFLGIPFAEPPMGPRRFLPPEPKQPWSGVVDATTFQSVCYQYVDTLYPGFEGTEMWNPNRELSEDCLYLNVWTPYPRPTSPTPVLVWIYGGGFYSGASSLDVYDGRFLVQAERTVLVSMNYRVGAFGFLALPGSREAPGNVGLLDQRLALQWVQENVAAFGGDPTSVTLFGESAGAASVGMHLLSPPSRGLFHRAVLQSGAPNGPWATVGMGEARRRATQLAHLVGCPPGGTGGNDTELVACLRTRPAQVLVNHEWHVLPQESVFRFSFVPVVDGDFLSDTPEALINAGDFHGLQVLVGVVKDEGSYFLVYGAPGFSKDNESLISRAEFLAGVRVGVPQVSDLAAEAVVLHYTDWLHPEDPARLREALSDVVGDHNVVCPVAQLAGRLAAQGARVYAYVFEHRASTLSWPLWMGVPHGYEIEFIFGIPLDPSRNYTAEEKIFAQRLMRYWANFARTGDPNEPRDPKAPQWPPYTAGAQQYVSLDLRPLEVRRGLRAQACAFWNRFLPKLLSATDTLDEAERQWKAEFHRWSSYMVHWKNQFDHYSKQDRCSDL
Sequence of Cytochrome P450 2D6 (Homo sapiens) (P10635 whole entry, looked up): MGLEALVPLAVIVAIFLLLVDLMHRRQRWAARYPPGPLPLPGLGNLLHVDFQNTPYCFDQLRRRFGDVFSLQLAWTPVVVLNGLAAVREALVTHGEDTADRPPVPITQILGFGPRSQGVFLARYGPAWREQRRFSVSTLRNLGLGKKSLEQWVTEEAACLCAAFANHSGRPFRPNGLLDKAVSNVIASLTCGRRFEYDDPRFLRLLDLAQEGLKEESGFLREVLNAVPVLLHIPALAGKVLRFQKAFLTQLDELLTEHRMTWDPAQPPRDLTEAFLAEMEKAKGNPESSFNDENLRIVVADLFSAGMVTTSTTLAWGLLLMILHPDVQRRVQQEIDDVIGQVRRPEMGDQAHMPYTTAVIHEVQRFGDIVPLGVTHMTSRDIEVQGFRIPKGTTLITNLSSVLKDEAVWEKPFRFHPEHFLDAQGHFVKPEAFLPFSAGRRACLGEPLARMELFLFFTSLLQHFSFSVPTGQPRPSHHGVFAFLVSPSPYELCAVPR

Turning to `O=C(O)C(F)(F)C(F)(F)C(F)(F)C(F)(F)C(F)(F)C(F)(F)F`, the Potency result in experiment [1], in experiment [2], in [3], in experiment [4], in experiment [5] and in experiment [6] was “inactive” in each case. In experiment [7], the Potency result is “inactive”.
On to `Cc1ccc2cc(C)ccc2c1`, for which the Potency entry in [1], in [2], in [3], in experiment [4], in [5] and in experiment [6] was “inactive” in each case. Besides, the Potency result in experiment [7] was “inactive”.
In the case of `COC[C@@H](NC(C)=O)C(=O)NCc1ccccc1`, the Potency entry in [1], in [2], in experiment [3], in experiment [4], in [5] and in experiment [7] was “inactive” each time.
Regarding `O=CCCl`, the Potency result in [1], in experiment [2], in experiment [3], in experiment [4], in experiment [5] and in experiment [8] was “inactive” throughout. In addition, the Potency entry in experiment [6] and in [7] was “inactive” throughout.
For the compound `CCNc1nc(NCC)nc(SC)n1`, the Potency result in [1], in [2], in experiment [3], in experiment [4], in experiment [9] and in [7] was “inactive” each time. The Potency in experiment [8] is 10 µM (active).
With `COc1ccccc1OC`, the Potency result in [1], in [2], in experiment [3], in experiment [4], in experiment [8] and in experiment [6] was “inactive” each time. Also, the Potency result in experiment [7] was “inactive”. Further, the Potency in experiment [5] is 79.6 µM (active).
On to `CCN(CCO)CCO`, for which the Potency result in [1], in [2], in [3], in [4], in experiment [5] and in experiment [8] was “inactive” throughout. The Potency result in experiment [7] is “inactive”.
For `CCC(C)(C#N)N=NC(C)(C#N)CC` (stereo not given), the Potency result in experiment [1], in [2], in experiment [3], in experiment [4], in experiment [9] and in [8] was “inactive” throughout. In addition, the Potency result in [6] and in experiment [7] was “inactive” throughout.
Take `NC1(c2ccccc2)CCCCC1`: the Potency entry in experiment [1], in [2], in experiment [3], in [9], in [8] and in experiment [6] was “inactive” throughout. Further, the Potency result in experiment [7] is “inactive”. Also, the Potency in [4] is 31.4 µM (active).
`ClC(Cl)(Cl)Cl`: the Potency result in [1], in experiment [2], in [3], in [4], in [5] and in experiment [6] was “inactive” in each case. Also, the Potency entry in experiment [7] was “inactive”.
In the case of `CCCCOC(C)=O`, the Potency entry in experiment [1], in [2], in experiment [3], in [4], in experiment [5] and in experiment [6] was “inactive” in each case. The Potency entry in experiment [7] is “inactive”.
As for `CC(=NC#N)N(C)Cc1ccc(Cl)nc1`, the Potency entry in experiment [1], in experiment [2], in experiment [3], in experiment [4], in experiment [8] and in experiment [6] was “inactive” throughout. Besides, the Potency result in experiment [7] is “inactive”.
Regarding `ClCCN1CCCC1`, the Potency entry in experiment [1], in [2], in [3], in [4], in experiment [9] and in experiment [8] was “inactive” in each case. In addition, the Potency entry in [6] and in [7] was “inactive” each time.
For the compound `O=C(O)c1c(Cl)ccc2cc(Cl)cnc12`, the Potency result in experiment [1], in [2], in experiment [3], in [4], in [6] and in experiment [7] was “inactive” in each case. Also, in experiment [9], the Potency was 79.6 µM (active).
With `CC[C@H](N)c1ccccc1`, the Potency result in [1], in experiment [2], in experiment [3] and in experiment [6] was “inactive” throughout. The Potency in experiment [4] is 35.6 µM (active); in [5], 63.3 µM (active); in experiment [7], 31.7 µM (active).
Turning to `O=C(Cl)CCl`, the Potency result in experiment [1], in [2], in experiment [3], in [9], in experiment [6] and in experiment [7] was “inactive” each time. Also, the Potency in [4] was 71.4 µM (active).
Take `CCOc1cc(OP(=S)(OC)OC)nc(CC)n1`: the Potency result in experiment [1], in experiment [2], in experiment [3], in experiment [4], in experiment [6] and in experiment [7] was “inactive” each time. The Potency in experiment [5] is 35.6 µM (active).
Take `O=C1CCCCC1Cl` (stereo not given): the Potency entry in [1], in experiment [2], in experiment [3], in experiment [4] and in experiment [7] was “inactive” in each case. Further, the Potency in experiment [5] is 40.4 µM (active); in experiment [8], 36 µM (active).
On to `O=S1(=O)OCCO1`, for which the Potency entry in experiment [1], in [2], in experiment [3], in experiment [4], in experiment [9] and in experiment [6] was “inactive” in each case. For the same compound, in experiment [7], the Potency entry is “inactive”.
Turning to `COC1=CC(=O)O[C@@H](/C=C/c2ccccc2)C1`, the Potency entry in experiment [1], in experiment [2], in experiment [3], in [6] and in [7] was “inactive” throughout. For the same compound, the values for the Potency in experiment [5], in experiment [9] and in experiment [8] were 5.72 µM (active), 32.2 µM (active) and 28.7 µM (active), respectively.
For the compound `CCN[C@@H](C)Cc1ccccc1`, the Potency entry in experiment [1], in experiment [2], in experiment [3], in experiment [8], in experiment [6] and in experiment [7] was “inactive” in each case. Besides, in experiment [4], the Potency was 6.28 µM (active).
As to `CNC(=O)Oc1cc(C)c(N(C)C)c(C)c1`, the Potency in experiment [1] is 2.25 µM (active); in [2] it was 0.797 µM (active); in experiment [3], 12.6 µM (active); in experiment [5], 79.7 µM (active); in experiment [8], 10 µM (active). For the same compound, the Potency entry in experiment [9] and in experiment [7] was “inactive” throughout.
`O=C(Cl)C(Cl)(Cl)Cl`: the Potency entry in experiment [1], in experiment [2], in experiment [3], in experiment [5], in experiment [8] and in experiment [6] was “inactive” each time. Further, the Potency result in experiment [7] was “inactive”.
Turning to `O=C1CC(=O)NC(=O)N1`, the Potency entry in experiment [1], in experiment [2], in [3], in [5], in [9] and in experiment [8] was “inactive” in each case. In addition, the Potency entry in experiment [6] and in experiment [7] was “inactive” throughout.
In the case of `Nc1c(Cl)c(F)nc(OCC(=O)O)c1Cl`, the Potency result in experiment [1], in experiment [2], in [3], in [4], in experiment [6] and in experiment [7] was “inactive” throughout.
For `Cl/C=C/CCl`, the Potency result in experiment [1], in [2], in experiment [3], in [5], in [9] and in experiment [7] was “inactive” each time.
With `NC(=O)CS(=O)C(c1ccccc1)c1ccccc1` (stereo not given), the Potency entry in experiment [1], in [2], in [3], in experiment [9], in experiment [8] and in experiment [6] was “inactive” throughout. Also, the Potency result in [7] is “inactive”. The Potency in experiment [5] is 24.5 µM (active).
Regarding `BrCCc1ccccc1`, the Potency entry in experiment [1], in experiment [2], in [3], in experiment [5], in [9] and in experiment [8] was “inactive” in each case. Further, the Potency entry in [6] and in [7] was “inactive” each time.
In the case of `COP(=O)(O)OC`, the Potency entry in experiment [1], in [2], in experiment [3], in [9] and in [7] was “inactive” throughout. Moreover, the Potency in experiment [5] was 18.5 µM (active); in [8], 32.8 µM (active).
Take `CCOC(=O)Nc1cccc(OC(=O)Nc2ccccc2)c1`: the Potency entry in experiment [1], in experiment [2], in experiment [3] and in experiment [6] was “inactive” throughout. Further, the values for the Potency in [5] and in [8] were 20 µM (active) and 12.6 µM (active), respectively.
